In the library only some 6.7% were active in any assay of this set; here they are far more common.
T cruzi growth-1: T. cruzi intracellular proliferation inhibitors, primary screen, cell-based, beta-gal Tulahuen parasites, NIH3T3 host, luminescence | T. cruzi beta-gal in NIH3T3, GalScreen luminescence, 90 h | inhibition, % at 8.34 µM | hit rate 5.9% among 77,000;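 active = mean inhibition above about 93%, with at least 55% of replicates each passing it, limit read from the data, passing the limit was not always enough; inconclusive = only one of those two conditions holds; inactive = neither condition holds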
C diff growth: C. difficile growth inhibitors, primary screen, HTS. Clostridium difficile clinical isolate growth, OD600, 24 h; hits give low values. hit rate 0.25% among 86,000. growth activity, negative = inhibition, % at 16 µg/mL (by protocol);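 active = mean growth activity at or below -80% and every replicate also at or below -80%; inconclusive = mean at or below -80% but some replicate above -80%; inactive = mean growth activity above -80%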;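 note: 0% = DMSO wells and -100% = levofloxacin 16 µg/mL wells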
Pf Dd2 inh: P. falciparum Dd2 growth inhibitors, primary screen, SYBR Green fluorescence, single dose replicates | activity change, % at 10 µM | AID 1159554, 2015 | 72 h; hits give low values | hit rate 2.3% among 94,000; in the data active = activity change below about -80%; inconclusive = no clear call, values can overlap the other calls
T cruzi growth-2: T. cruzi intracellular proliferation inhibitors, confirmation, cell-based, NIH3T3 host, beta-gal parasite, luminescence, cherry-pick; shares compounds with T cruzi growth-1; T. cruzi beta-gal in NIH3T3, GalScreen luminescence, 90 h; inhibition, % at 8.35 µM; hit rate 72% among 5,600; AID 651739, 2012;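 active = mean replicate inhibition above about 95% and at least 55% of replicates individually reaching it, limit read from the data; inconclusive = only one of the two criteria is met; inactive = neither criterion is met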
T cruzi growth-3: inhibitors of intracellular T. cruzi replication, confirmation, NIH3T3 host cells, beta-gal parasites, cherry-pick, set 2 | shares compounds with T cruzi growth-1 | hit rate 21% among 5,600 | T. cruzi beta-gal in NIH3T3, GalScreen luminescence, 90 h | inhibition, % at 2.09 µM;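 active = mean inhibition above about 95%, with at least 55% of replicates also reaching it, limit read from the data; inconclusive = meets just one of the two conditions; inactive = meets neither condition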;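 note: plate controls were neutral control median for no effect and positive control median for full effect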
3T3 cytotox: cytotoxicity in mouse NIH/3T3 fibroblasts, confirmation, cytotoxicity control for T. cruzi proliferation inhibitor project, cell-based, cherry-pick, single point. shares compounds with T cruzi growth-1. NIH/3T3 viability, CellTiter-Glo ATP luminescence, 90 h. cytotoxicity (signal decrease), % at 8.35 µM. hit rate 14% among 5,600;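 active = mean signal decrease across replicates above about 35% based on untreated-well scatter, with enough replicates individually passing, limit read from the data; inconclusive = no rule stated though some were filed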;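 note: 0% = median of neutral control wells and 100% = median of positive control wells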
3T3 cytotox 2: NIH/3T3 fibroblast cytotoxicity, confirmation, cytotoxicity control, cell-based, cherry-pick, single point, set 2; NIH/3T3 viability, CellTiter-Glo ATP luminescence, 90 h; hit rate 56% among 5,600; AID 651744, 2012; inhibition, % at 24.9 µM; shares compounds with T cruzi growth-1;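 active = mean loss of cell viability signal at or above a set limit, and enough replicates individually reaching it; inconclusive = meets only the mean limit or only the replicate share; inactive = meets neither condition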;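 note: 0% = median of neutral control wells and 100% = median of positive control wells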
Numbers without * were called inactive; ? = inconclusive; · = not tested or not shown.

SMILES	T cruzi growth-1	C diff growth	Pf Dd2 inh	T cruzi growth-2	T cruzi growth-3	3T3 cytotox	3T3 cytotox 2
C[C@H](NC(=O)C[C@H]1CC[C@@H](NC(=O)Cc2ccccn2)[C@@H](CO)O1)c1ccccc1	12	·	-15	·	·	·	·
C[C@@H]1CN([C@H](C)CO)C(=O)c2cc(C#CCc3ccccc3)cnc2O[C@@H]1CN(C)Cc1cccc(F)c1	-5	·	-33	·	·	·	·
C[C@H](CO)N1C[C@H](C)[C@@H](CN(C)Cc2ccc(C(=O)Nc3ccccc3N)cc2)Oc2ccc(NS(C)(=O)=O)cc2CC1=O	62	-2	-18	·	·	·	·
C[C@@H]1CCCCO[C@@H](CN(C)C(=O)Nc2ccc(C(F)(F)F)cc2)[C@H](C)CN([C@@H](C)CO)C(=O)c2cc(NC(=O)CCC(F)(F)F)ccc2O1	101*	6	6	106*	35	25	7
C[C@H]1CCCCO[C@@H](CN(C)C(=O)Nc2ccccc2)[C@@H](C)CN([C@@H](C)CO)C(=O)c2cc(NS(=O)(=O)c3ccc(Cl)cc3)ccc2O1	114*	10	-70	108*	39	-18	-37
O=C1N[C@H](Cc2ccccc2)COCn2nncc2CC[C@H]1Cc1ccccc1	·	-11	·	·	·	·	·
CCCC#Cc1ccc2c(c1)O[C@H](CN(C)S(=O)(=O)c1cccc(OC)c1)[C@H](C)CN([C@H](C)CO)S2(=O)=O	121*	15	-44	103*	98*	33	25*
O=C(Nc1cc(F)ccc1F)N[C@@H]1CC[C@H](CCn2cc(C3CCCC3)nn2)O[C@@H]1CO	·	-10	-67	·	·	·	·
CC(C)CC#Cc1ccc2c(c1)O[C@H](CN(C)C(=O)c1cccc(F)c1)[C@@H](C)CN([C@H](C)CO)S2(=O)=O	120*	6	-41	109*	84	4	105*
C[C@@H]1CCCCO[C@H](CN(C)S(=O)(=O)c2ccc(Cl)cc2)[C@H](C)CN([C@H](C)CO)C(=O)c2cc(N(C)C)ccc2O1	101*	-13	-69	104*	24	14	-3
C[C@@H]1CN([C@@H](C)CO)C(=O)c2cc(NS(=O)(=O)c3cccs3)ccc2O[C@@H](C)CCCCO[C@H]1CN(C)S(=O)(=O)c1ccc(Cl)cc1	93	-1	·	·	·	·	·
COc1ccc(S(=O)(=O)N(C)C[C@@H]2Oc3c(NC(=O)CCCCCC(=O)Nc4ccccc4N)cccc3C(=O)N([C@@H](C)CO)C[C@@H]2C)cc1	·	1	-67	·	·	·	·
O=C(CCN1CCCCC1)N[C@@H]1CC[C@@H](CCNS(=O)(=O)c2ccccc2)O[C@H]1CO	-24	·	-4	·	·	·	·
CC(C)NC(=O)Nc1ccc2c(c1)C(=O)N([C@@H](C)CO)C[C@@H](C)[C@@H](CN(C)C(=O)Nc1ccccc1)OCCCC[C@H](C)O2	36	7	-23	·	·	·	·
O=C(C[C@H]1CC[C@@H]2[C@H](COC[C@H](O)CN2Cc2ccccc2)O1)N1CCOCC1	123*	6	-24	23	12	14	9
C[C@H](CO)N1C[C@H](C)[C@H](CN(C)S(=O)(=O)c2ccc(Cl)cc2)OCCCC[C@H](C)Oc2ccc(NC(=O)Nc3ccccc3)cc2C1=O	94	·	-79	·	·	·	·
C[C@@H]1CCCCO[C@H](CN(C)Cc2ccc(C(F)(F)F)cc2)[C@H](C)CN([C@@H](C)CO)C(=O)c2cc(NC(=O)Nc3cccc4ccccc34)ccc2O1	?	0	-43	103*	109*	?	17
C[C@@H]1CN([C@H](C)CO)C(=O)c2cc(-c3cccc(F)c3)cnc2O[C@@H]1CN(C)C(=O)c1cnccn1	-49	-5	49	·	·	·	·
C[C@H](CO)N1C[C@H](C)[C@H](CN(C)S(=O)(=O)c2ccc(F)cc2)OCCCC[C@H](C)Oc2ccc(NC(=O)Nc3ccc(F)cc3)cc2C1=O	103*	-1	-41	103*	68	18	45*

Assay outcomes as filed in PubChem.
